Data taken from PubChem BioAssay AID1259422 (The Scripps Research Institute Molecular Screening Center, 2018).
In all, about 640,000 compounds went through this assay and about 9,300 (1.5%) were called active. The entries come from a sample that favours actives as a whole. Values without a mark were called inactive. Rule as the data show it: active = inhibition above about 32%; inactive = the rest.

Test: TEAD-YAP interaction inhibition, primary screen, TEAD-YAP interaction inhibitor project, luminescence, HEK-TIYL cells (AID 1259422);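 also: 0% = median of test compound wells and 100% = reference inhibitor wells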
Settings: TEAD-Gal4/YAP UAS-luciferase luminescence, at 9.12 µM, stronger effect = higher value
`COCCNc1cc(-c2ccc(F)cc2)nc(C)n1` showed an inhibition of -31.9%. `CC(C)CC1=NN2C(=N)/C(=C/c3ccc4c(c3)OCO4)C(=O)N=C2S1` showed an inhibition of -1.58%. In the case of `CCC(=O)N1c2ccccc2C2=C(SC(C(=O)OC)=C(C(=O)OC)C23SC(C(=O)OC)=C(C(=O)OC)S3)C1(C)C`, the inhibition is reported as 3.65%. In the case of `COc1ccc(-c2noc(CN(Cc3ccccc3)CC3CC3)n2)c(OC)c1OC`, the inhibition is reported as -11.8%. Work on `COC(=O)N/N=C\c1ccc(-c2cccc(Cl)c2)o1` yielded an inhibition of -22.7%. In the case of `CCOc1ccc(Br)cc1CSC(=N)N`, the inhibition is reported as 55.7% (active). `CC(=O)Nc1ccc(Nc2nc(N3CCC(N4CCOCC4)CC3)nc3c2ncn3-c2ccccc2)cc1` gave an inhibition of 5.05%. For `O=C(NC1CC1)c1ccc(-c2nc3ccc(C(=O)NC4CCN(Cc5ccccc5)CC4)cc3s2)cc1`, the inhibition was -0.23%. With `Cc1cccc(Cc2nnc(CCC(=O)N3CCN(C)C[C@@H]3c3ccccc3)o2)c1` the inhibition was -0.78%. `C=CCNc1c(C)c(C)nc2cc(-c3ccc(OC)c(OC)c3)nn12` showed an inhibition of -14.7%. `COc1cc(Nc2nc(Nc3cc(OC)c(OC)c(OC)c3)c3[nH]cnc3n2)cc(OC)c1OC` showed an inhibition of 8.81%. For `CC(=O)NC(c1ccccc1)c1ccc2cccnc2c1O` (stereo unspecified), the inhibition was 82.8% (active). In the case of `COc1ccc([N+](=O)[O-])cc1NC(=O)c1cnc(N2CCN(c3ncccn3)CC2)c2ccccc12`, the inhibition is reported as 36.3% (active). Work on `CCC(=O)N[C@@H]1c2ccccc2C2(CCN(Cc3cn[nH]c3-c3ccccc3)CC2)[C@H]1OC` yielded an inhibition of -3.33%. Molecule `COCC1=C(C(=O)OC)C(c2ccc(Cl)cc2Cl)n2ncnc2N1` (stereo unspecified) has an inhibition of -3.21%. `O=c1oc2ccccc2cc1-c1nnc(Nc2cccc3ccccc23)s1` showed an inhibition of -25.6%. `CN(C)c1cc(F)cc(-c2ccnc(Nc3ccc(-n4cnc(N5CCOCC5)n4)cc3)n2)c1` showed an inhibition of -6.66%. Work on `COC(=O)c1cc(S(=O)(=O)Nc2ccc(C(C)=O)cc2)cn1C` yielded an inhibition of -5.94%. In the case of `Cc1ccc2nc(-c3cc(NC(=O)c4ccccc4C)ccc3Cl)oc2c1`, the inhibition is reported as -11.2%. In the case of `Nc1c(C(=O)c2ccccc2)sc2nc3c(cc12)CCCCC3`, the inhibition is reported as 72.9% (active). In the case of `CCS(=O)(=O)c1cc([N+](=O)[O-])c(Sc2ccccc2N)s1`, the inhibition is reported as 75.8% (active). `Cc1nc(N2CCN(c3ccccn3)CC2)c2c(C)c(C(=O)Nc3ccccc3C(F)(F)F)sc2n1` gave an inhibition of -2.56%. Work on `NC(=O)c1cc(NC(=O)C(F)(F)F)cc(C(N)=O)c1` yielded an inhibition of -9.16%. For `COc1ccc(C(=O)O)cc1NC(=S)NC(=O)c1ccccc1`, the inhibition was -6.39%. For `O=C1NC(=Nc2ccc(F)cc2)S/C1=C\c1cccs1`, the inhibition was 7.85%. `COc1cccc(Nc2nnc(Cc3ccc(Cl)cc3)c(=O)[nH]2)c1` showed an inhibition of 7.31%. Molecule `COc1ccc(OC(C)C(=O)Nc2cccc(Br)c2)cc1` (stereo unspecified) has an inhibition of 5.3%. Molecule `CCC(=O)Nc1ccccc1-c1nnn(CC(=O)Nc2ccc(CC)cc2)n1` has an inhibition of 12.7%. Work on `CC(Cl)/C(O)=C(\C#N)c1nc2ccccc2[nH]1` (stereo unspecified) yielded an inhibition of -6.03%. For `COc1ccc(OC(C)C(=O)Nc2ccc(C(=O)OC(C)C)cc2)cc1` (stereo unspecified), the inhibition was 11.3%. For `CCOc1ccc(C2C(C#N)=C(N)N(c3cccc(C)c3)C3=C2C(=O)CC(C)(C)C3)cc1` (stereo unspecified), the inhibition was 56.6% (active). Work on `CC(C)CC(NC(=O)C(Cc1ccccc1)NC(=O)OC(C)(C)C)C(=O)O` (stereo unspecified) yielded an inhibition of 1.85%. `Cc1c(Cl)cccc1NC(=O)c1cnn2c(C(F)(F)F)cc(-c3ccco3)nc12` gave an inhibition of 0.28%. `CCCCC(=O)NC(c1ccc(OC)cc1)c1cc([N+](=O)[O-])c2cccnc2c1O` (stereo unspecified) showed an inhibition of 7.56%. Work on `O=S(=O)(c1ccc(F)c(Cl)c1)N1CCC(Cn2cnc3ccccc32)CC1` yielded an inhibition of 7.12%. With `COc1ccc(-n2c(C)cc(C(=O)COC(=O)COc3ccccc3C=O)c2C)cc1` the inhibition was 5.99%. With `O=C(N/N=C/c1cc(Br)ccc1O)c1cc(Br)ccc1O` the inhibition was -12%. `Cc1cc(N2CCN(c3ccccn3)CC2)nc2c(C)cccc12` showed an inhibition of 2.36%. For `O=c1c(-c2ccon2)coc2cc(O)ccc12`, the inhibition was -4%. `CCCCC(CC)CNS(=O)(=O)c1ccc2c(c1)n(C)c(=O)c(=O)n2C` (stereo unspecified) gave an inhibition of -13.6%. With `Cc1ccc(C2=CC(c3ccccc3F)n3nnnc3N2)cc1` (stereo unspecified) the inhibition was -31.7%. In the case of `COc1ccc(Cl)cc1NC(=O)CC1C(=O)NCCN1C(=S)Nc1ccccc1` (stereo unspecified), the inhibition is reported as 2.46%. In the case of `C=CCn1c(=O)c(C(=O)Nc2cccc(Cl)c2)c(O)c2ccccc21`, the inhibition is reported as 3.7%. In the case of `O=C(Nc1ccc(Cl)c(S(=O)(=O)c2ccc(Cl)cc2)c1)c1cc(Br)cc(Br)c1O`, the inhibition is reported as -6.46%. With `Cc1ccc(-c2c(NCCCc3ccccc3)c(=O)c2=O)cc1` the inhibition was -2.15%. Work on `COc1ccc(-n2cnc3cc(C(=O)NCc4ccccc4OC)ccc32)cc1` yielded an inhibition of 4%. `CCOC(=O)CC1NCC2c3ccccc3CCN2C1=O` (stereo unspecified) showed an inhibition of 2.64%. For `COc1ccc(C(=O)N=c2sc3cc4c(cc3n2C)OCCO4)cc1OC`, the inhibition was -1.41%. For `CC(=O)NC(c1cccs1)c1cc(Cl)c2cccnc2c1O` (stereo unspecified), the inhibition was 80.8% (active). In the case of `CCOc1cc2c(cc1OCC)N(CC)/C(=C\C=O)S2`, the inhibition is reported as -11.6%. For `Cc1cc2nc3[nH]c4ccccc4c3nc2cc1C`, the inhibition was -33%. For `Cc1ccc(/C=N/NC(=O)c2ccc(Cl)cc2O)o1`, the inhibition was -20.5%. With `c1ccc(Oc2ccc(-c3cnn4c(NCCCN5CCOCC5)ccnc34)cc2)cc1` the inhibition was 42% (active). `CN1CCN(c2cc(NCCCC(=O)O)c3c4c(onc24)-c2ccccc2C3=O)CC1` showed an inhibition of 11.3%. For `COc1cc(Nc2nc(-c3ccc(OC)c(OC)c3)nc3ccccc23)cc(OC)c1`, the inhibition was 43% (active). In the case of `CCn1cc(C(=O)Nc2ccc(N3CCOCC3)cc2)c(=O)c2ccc(C)nc21`, the inhibition is reported as -7.7%. Work on `Cc1ccc(OCC(=O)Nc2nc(-c3ccccc3)cs2)c(Br)c1` yielded an inhibition of 5.91%. For `Cc1cc(C)cc(N2C(=O)N(c3cccc(Cl)c3)C3CS(=O)(=O)CC32)c1` (stereo unspecified), the inhibition was -20.4%. Work on `Cc1nn2c(NCc3ccncc3)c3c(nc2c1-c1ccccc1)CCC3` yielded an inhibition of -22.7%. In the case of `CC(=O)Oc1cccc(C(=O)Nc2ccccc2Br)c1`, the inhibition is reported as 14.5%. In the case of `CCOC(=O)c1sc(NC(=O)c2cccc(Cl)c2)c(C(=O)OCC)c1C`, the inhibition is reported as -1.99%. Molecule `Cc1noc(/C=C/N(C)C)c1S(=O)(=O)N1CCC(C(=O)N2CCCC2)CC1` has an inhibition of -1.15%. With `COc1cc(OC)cc(C(=O)N/N=C(\C)CC(=O)NC2CCCCCCC2)c1` the inhibition was 54.5% (active). With `O=c1oc2ccccc2cc1-c1cn2c(n1)sc1cc(Cl)ccc12` the inhibition was 62.5% (active). In the case of `NC1=NC(=O)/C(=C\c2ccc3c(c2)OCO3)S1`, the inhibition is reported as 46.8% (active). In the case of `Cc1cc(O)cc2c1C(=O)/C(=C/c1cc3ccccc3o1)O2`, the inhibition is reported as 71.4% (active). With `Cc1nc(CC(=O)N2CCC(N3CCC(C(=O)N4CCOCC4)CC3)CC2)cs1` the inhibition was -4.91%. With `CN(C)c1ccc(-c2nc3ccc(C(=O)O)cc3s2)cc1` the inhibition was 96.5% (active). `CCOC(=O)C1=C(C)N=c2s/c(=C/c3cc(Br)c(N4CCOCC4)o3)c(=O)n2C1c1ccc(OC)cc1` (stereo unspecified) showed an inhibition of 4.11%. Work on `CC1=CCC(C(=O)O)C(C(=O)Nc2nc3ccc(C)cc3s2)C1` (stereo unspecified) yielded an inhibition of -1.36%. `COc1cc(/C=C2/SC(N)=NC2=O)cc(OC)c1OC` gave an inhibition of 6.04%. In the case of `CC1=Nc2cc(C(=O)O)ccc2Sc2ccccc21`, the inhibition is reported as -2.24%. `Cc1csc(NC(=O)CSc2nnc(-c3cccnc3)o2)n1` showed an inhibition of -34.8%. Work on `COc1ccc(NC(=O)CSc2nc3c(sc(=S)n3-c3ccccc3F)c(=O)n2-c2ccc(F)cc2)c(OC)c1` yielded an inhibition of 15.7%. Molecule `CC1=CC2=NC(=O)/C(=C\c3cc(C)n(-c4cccc(C)c4C)c3C)C(=N)N2O1` has an inhibition of 9.28%. `O=C1NC(=S)S/C1=C/c1ccc(-c2ccc3c(c2)COC3=O)o1` gave an inhibition of -7.22%. With `COc1cc(C2Nc3ccc(C(=O)c4ccccc4)cc3NC3=C2C(=O)CCC3)cc(OC)c1OC` (stereo unspecified) the inhibition was 59.8% (active). `Cc1ccc(NC(=O)c2cc(S(=O)(=O)N3CCC(C)CC3)ccc2F)cc1F` gave an inhibition of -4.47%. For `COc1ccc(-c2cc(NC3CC3)nc(N)n2)cn1`, the inhibition was -43.5%. For `N/C(=N\OC(=O)CCCOc1ccc(Cl)cc1Cl)c1nonc1N`, the inhibition was -6.56%. With `C=CCNC(=O)Cn1cnc2c([nH]c3ccc(C)cc32)c1=O` the inhibition was 3.72%. In the case of `COc1ccc(-c2nc(C)cc(Nc3cc(OC)c(OC)c(OC)c3)n2)cc1`, the inhibition is reported as 46.8% (active). In the case of `CN(C(=O)c1cc(-c2ccc(O)cc2)on1)c1ccccc1`, the inhibition is reported as 60% (active). `COC(=O)CSc1nnc(-c2cccc(OC)c2)n1C` showed an inhibition of 8.2%. `O=S(=O)(O)CCC[n+]1ccc(/C=C/c2c[nH]c3ccccc23)cc1` gave an inhibition of 3.32%. Work on `CCN(CC)C(=O)CSc1nc2ccsc2c(=O)n1CCc1ccccc1` yielded an inhibition of 16.3%. For `c1ccc(Nc2nc(Nc3ccc(N4CCOCC4)cc3)c3ncn(-c4ccccc4)c3n2)cc1`, the inhibition was 3.79%. Molecule `N#C/C(=C\c1cn(-c2ccccc2)nc1-c1ccc(Cl)cc1)C(N)=O` has an inhibition of 2.99%. In the case of `COc1ccc(Cc2nnc(N/N=C/c3ccccc3O)[nH]c2=O)cc1OC`, the inhibition is reported as 85.4% (active). With `COc1ccc(-c2nc(CSCC(=O)NC3CCCCCC3)c(C)o2)cc1OC` the inhibition was 2.93%. With `Cn1cc(S(=O)(=O)N2CCCC2)cc1C(=O)N1CCC(Cc2ccccc2)CC1` the inhibition was -7.23%.
